{"source": "PubChem BioAssay", "data": [{"molecular_target": "Pro-neuregulin-1, membrane-bound isoform (Homo sapiens) (UniProt Q02297)", "sequence (Q02297 whole entry, looked up, canonical isoform)": "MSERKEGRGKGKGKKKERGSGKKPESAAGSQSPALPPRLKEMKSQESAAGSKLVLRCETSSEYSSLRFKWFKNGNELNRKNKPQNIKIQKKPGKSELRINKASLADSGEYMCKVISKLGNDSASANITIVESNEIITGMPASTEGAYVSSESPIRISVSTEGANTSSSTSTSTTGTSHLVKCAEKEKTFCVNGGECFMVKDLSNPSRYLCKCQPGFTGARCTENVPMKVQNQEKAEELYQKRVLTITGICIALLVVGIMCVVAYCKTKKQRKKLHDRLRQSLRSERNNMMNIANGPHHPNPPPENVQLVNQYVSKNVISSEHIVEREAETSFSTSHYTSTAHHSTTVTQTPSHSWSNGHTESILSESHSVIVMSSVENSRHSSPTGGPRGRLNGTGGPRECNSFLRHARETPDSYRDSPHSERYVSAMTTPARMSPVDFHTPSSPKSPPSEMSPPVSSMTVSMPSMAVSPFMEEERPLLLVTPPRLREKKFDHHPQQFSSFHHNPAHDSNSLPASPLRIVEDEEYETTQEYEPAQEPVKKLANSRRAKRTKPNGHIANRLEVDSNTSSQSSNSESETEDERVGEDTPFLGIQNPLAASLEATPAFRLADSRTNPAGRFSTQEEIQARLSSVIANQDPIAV", "experiment": "NRG1 binders on small-molecule microarrays, primary screen, psychiatric disease protein project, biochemical, small-molecule microarray, fluorescence 635/667 (AID 1075);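 also: score combines 667 nm spot fluorescence with signal to noise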", "details": "NRG1 binding, 635 nm fluorescence, higher = more signal", "values": [{"molecule": "C[C@@]1([C@@H](NS(=O)(=O)c2cccc3cccnc23)c2ccc(-c3ccccc3)cc2)C[C@H]1C1CCCCC1", "composite z-score": 0.609}, {"molecule": "O=C1O[C@H](c2ccccc2)[C@H](c2ccccc2)N2[C@H]1[C@@H](C(=O)N1CCN(c3ncccn3)CC1)[C@]1(C(=O)Nc3ccc(C#CC4(O)CCCCCC4)cc31)[C@H]2c1ccc(O)cc1", "composite z-score": 1.54}, {"molecule": "C=CCC(OC(C)=O)[C@@H]1[C@@H](N(Cc2ccc(-c3ccccc3)cc2)C(=O)Cc2ccc(OC)cc2)c2cc(OCCCO)ccc2N1C(=O)c1ccc2ccccc2c1", "note": "(stereo not given in full)", "composite z-score": -0.157}, {"molecule": "O=C(NC1CC1)[C@@H]1c2ccccc2C(=O)N(C2CCCCC2)[C@H]1c1ccc(CO)cc1", "composite z-score": 1.79}, {"molecule": "COC(=O)[C@@]1(Cc2ccccc2)[C@H]2c3cc(C(=O)N(C)C)n(Cc4nc5ccccc5[nH]4)c3C[C@H]2CN1C(=O)c1ccccc1", "composite z-score": 2.12}, {"molecule": "C=CCOC(=O)[C@@H]1[C@H]2C(=O)O[C@H](c3ccccc3)[C@H](c3ccccc3)N2[C@H](c2ccc(OCCOC(=O)[C@@H]3C[C@@H]4C(=O)N[C@@H](CC(C)C)C(=O)N4[C@@H]3c3ccc(O)cc3)cc2)[C@@]12C(=O)Nc1ccc(I)cc12", "composite z-score": 0.616}, {"molecule": "COCCOC(=O)N1C(=O)[C@@]2(c3cc(C#CCNC(N)=O)ccc31)[C@H](C(N)=O)[C@H]1C(=O)O[C@H](c3ccccc3)[C@H](c3ccccc3)N1[C@@H]2c1ccc(O)cc1", "composite z-score": 0.0637}, {"molecule": "C=CCNC(=O)[C@H]1[C@@H]2C(=O)O[C@@H](c3ccccc3)[C@@H](c3ccccc3)N2[C@@H](c2ccc(OCCO)cc2)[C@]12C(=O)Nc1ccc(C#Cc3ccc(OC)cc3)cc12", "composite z-score": 1.52}, {"molecule": "CN1C(=O)C2C=CC(C(O)c3ccc(I)cc3)N(N(c3ccccc3)c3ccccc3)C2C1=O", "note": "(stereo not given)", "composite z-score": 0.495}, {"molecule": "Cc1ccc(S[C@]2(C(=O)NCc3ccccc3)CC(=O)N(Cc3ccccc3Cl)[C@@H]2c2ccc(CO)cc2)cc1", "composite z-score": 1.26}, {"molecule": "C[C@]1(C(=O)O)c2ccccc2C(=O)N(Cc2cc(C(F)(F)F)cc(C(F)(F)F)c2)[C@H]1c1ccc(CO)cc1", "composite z-score": -0.179}, {"molecule": "COC(=O)C(CC#Cc1ccc2c(c1)[C@]1(C(=O)N2)[C@H](C(N)=O)[C@H]2C(=O)O[C@H](c3ccccc3)[C@H](c3ccccc3)N2[C@@H]1c1ccccc1OCCO)C(=O)OC", "composite z-score": 1.67}, {"molecule": "COC(=O)[C@@]1(Cc2ccc(F)cc2)[C@H]2c3cc(C(=O)N(C)C)n(Cc4ccc(C(F)(F)F)nc4)c3C[C@H]2CN1C(=O)c1ccccc1", "composite z-score": 2.03}, {"molecule": "CCN1C(=O)C2CC(=O)C3C(CN(S(=O)(=O)c4ccc(C)cc4)C3c3ccc(C)cc3)C2C1=O", "note": "(stereo not given)", "composite z-score": 1.61}, {"molecule": "C=C[C@H](OC)[C@@H](O)c1ccc(OC)c(O)c1", "composite z-score": -0.967}, {"molecule": "CCCCCN1CC=CC23O[C@@H]4/C=C\\CCCOC(=O)C4[C@H]2C(=O)N(CCCCCO)[C@@H]3C1=O", "note": "(stereo not given in full)", "composite z-score": -0.315}, {"molecule": "CC(C)C[C@H]1NC(=O)CNC(=O)[C@@]23C(=O)N[C@@H](Cc4ccccc4)C2[C@H](C)[C@@]2(C)O[C@H]2C3/C=C/C/C=C\\CNC1=O", "note": "(stereo not given in full)", "composite z-score": 0.205}, {"molecule": "C=CCNC(=O)[C@@H]1[C@H]2C(=O)O[C@H](c3ccccc3)[C@H](c3ccccc3)N2[C@H](c2ccc(OCCO)cc2)[C@@]12C(=O)Nc1ccc(C#CCNC(N)=O)cc12", "composite z-score": 0.43}, {"molecule": "CC(C)[Si](C#Cc1ccccc1)(O[C@H](c1ccccc1)c1cn(Cc2ccccc2)nn1)C(C)C", "composite z-score": 0.8}, {"molecule": "C=C(C(=O)CC[C@@H](OC(=O)c1cccnc1)c1cccc(OCCO)c1)C(C)C", "composite z-score": -0.145}, {"molecule": "CCCCN1CC=CC23O[C@@H]4/C=C\\CCC(C)OC(=O)C4[C@H]2C(=O)N(CCO)[C@@H]3C1=O", "note": "(stereo not given in full)", "composite z-score": 0.19}, {"molecule": "O=C/C=C/c1ccc(-c2ccccc2)cc1", "composite z-score": -0.727}, {"molecule": "COc1cc(CO)cc(I)c1O[C@H]1C=C(C(=O)NCCO)C[C@@H](N(CCN2CCOCC2)C(=O)C2CCCO2)[C@@H]1O", "note": "(stereo not given in full)", "composite z-score": -0.34}, {"molecule": "CC(C)C[C@@H]1NC(=O)[C@H]2C[C@@H](C(=O)O)[C@@H](c3cccc(OCCO)c3)N2C1=O", "composite z-score": 1.61}, {"molecule": "COc1cc(Cc2cc3c(c(CCc4ccccc4)n2)[Si](C(C)C)(C(C)C)O[C@H]3c2ccccc2)cc(OC)c1OC", "composite z-score": -0.499}, {"molecule": "C=CCNC(=O)[C@@H]1[C@H]2C(=O)O[C@H](c3ccccc3)[C@H](c3ccccc3)N2[C@H](c2ccc(O)cc2)[C@@]12C(=O)Nc1ccc(C#CC3=CCCCC3)cc12", "composite z-score": 1.15}, {"molecule": "Cc1cccc([C@H]2C[C@H]3C(Br)=C[C@@]2(CO)C(=O)[C@]32CO2)c1", "composite z-score": 0.131}, {"molecule": "COCCOC(=O)N1C(=O)[C@@]2(c3cc(C#CCCO)ccc31)[C@H](C(=O)N1CCN(c3ncccn3)CC1)[C@H]1C(=O)O[C@H](c3ccccc3)[C@H](c3ccccc3)N1[C@@H]2c1ccc(OCCO)cc1", "composite z-score": 1.53}, {"molecule": "COC(=O)[C@H](Cc1ccccc1)N1CC(C)(OC)O[C@@H](Cc2ccccc2)[C@H]1/C=C/C1CC1", "note": "(stereo not given in full)", "composite z-score": 0.0246}, {"molecule": "CCOC(=O)C1=CCC(c2ccncc2)N(S(=O)(=O)c2ccc(C)cc2)C1", "note": "(stereo not given)", "composite z-score": 2.03}, {"molecule": "COC(=O)[C@@]1(Cc2ccc(F)cc2)[C@H]2c3cc(C(=O)N4CCCC4)n(Cc4ccc(C(F)(F)F)nc4)c3C[C@H]2CN1C(=O)c1ccccc1", "composite z-score": 2.1}, {"molecule": "COCCOC(=O)N1C(=O)[C@@]2(c3cc(C#CCNC(N)=O)ccc31)[C@H](c1ccccc1OCCO)N1[C@H](c3ccccc3)[C@H](c3ccccc3)OC(=O)[C@H]1[C@@H]2C(=O)N1CCCCCCC1", "composite z-score": 0.665}, {"molecule": "CCCCC(=C=CC[C@@H](O)c1ccccc1OCCO)C[C@@H](O)c1ccccn1", "composite z-score": 0.69}, {"molecule": "O=C(NCC(F)(F)F)[C@@H]1c2ccccc2C(=O)N(Cc2cc(C(F)(F)F)cc(C(F)(F)F)c2)[C@H]1c1ccc(CO)cc1", "composite z-score": 1.73}, {"molecule": "CC(CO)N1C(=O)[C@@H]2[C@H]3C(=O)OCC=C[C@H]3OC23C=CCN(c2ccc4ccccc4c2)C(=O)[C@@H]13", "note": "(stereo not given in full)", "composite z-score": -1.2}]}]}
